In paper PMC11062922 (Nature Chemical Biology, 2023):

The compounds below were run on PTK2. Conditions: read-out: apparent Kd; compound concentrations:100 nM and 1000 nM (sheet 'Samples'); n = 1.
Design: species or system human, MV4-11 + K-562 + COLO205 + SK-N-BE2 + OVCAR-8

SMILES | potency estimated from few doses [nM]
NCCNS(=O)(=O)c1ccc(-c2ccnc3[nH]ccc23)cc1 [GSK977617A] | 343
O=C1NC(=O)C(N2CCc3ccccc32)=C1c1ccccc1Cl [SB-373598] | 173
Cl.Cl.NCC(C(=O)Nc1cc(Br)c(-c2ccnc3[nH]ccc23)s1)c1ccccc1.NCC(C(=O)Nc1cc(Br)c(-c2ccnc3[nH]ccc23)s1)c1ccccc1 (stereo not shown) [GSK1269851A] | 422
CC(C)N1CCC(n2cnc(-c3ccc(F)cc3)c2-c2ccnc(N)n2)CC1 [SB-223132] | 433
CNC(=O)c1ccccc1Nc1nc(Nc2ccc(N3CCOCC3)cc2)ncc1Cl.Cl [GSK1576028A] | 8.08
CN1C[C@@H]2Cn3c(c(C4=C(c5cn(C)c6ccccc56)C(=O)NC4=O)c4ccccc43)C[C@H]2C1.Cl [RO0320234-001] | 129
Cc1ccc2c(-c3ccncc3)c(-c3ccc(F)cc3)nn2c1.Cl [GW461484A] | 462
